PubChem BioAssay (NCATS)
Inconclusive results are not listed. Where a call stands in place of a potency, no number is given. More than one record can exist for a structure, and the calls need not agree. Activity calls are given as the source filed them. Calls come from the whole dose curve; as a rule, active = well fitted inhibition curve with a large enough effect; inconclusive = small, poorly fitted or top-dose-only effect; inactive = no such curve, though single readings can be large or run the other way. Non-standard residues stand in square brackets, D forms with d. Residues, ends and D or L forms follow the SMILES beside them. *: point of attachment. Sta = CC(C)C[C@H](N)[C@@H](O)CC(=O)O; Isovaleryl = CC(C)CC(=O)*

Assay: qHTS assay for measurement of the activity of small molecule inhibitors on Zika virus induced Caspase-3 activity in human iPSC derived neural progenitor cells (hNPCs) (AID 1224857); note: nearly all actives have a fitted effect of over 65% in size
Conditions: hNPCs ZIKV-induced caspase-3/7, Caspase-Glo luminescence, 6 h; series mostly up to 45.7 µM
Description: National Center for Advancing Translational Sciences [NCATS]
Johns Hopkins University School of Medicine
Increase in the Caspase-3 activity indicates an activation of apoptosis cell death pathway caused by Zika virus infection in certain types of neuronal cells including human neural progenitor cells (hNPCs), astrocytes, and astrocytoma cell line (SNB-19). This cell-based caspase-3 activity assay measures the increased caspase-3 activity in the human iPSC derived neural progenitor cells (hNPCs) after a 6-hour Zika virus infection with a luminescence readout. A decrease in the luminescence signal in this assay by small molecule treatment indicates an inhibitory effect of that small molecule on the Zika virus induced caspase-3 activity that may correlate with its effect on reduction of Zika virus caused cell death.
The medium for hNPCs consists of DMEM/F12, N2 supplement (ThermoFisher, Cat.# 17502048), NEAA (ThermoFisher, Cat. # 11140050), 2 ug/ml heparin, 2 uM cyclopamine, and B27 (ThermoFisher, Cat. # 17504044). A Caspase-Glo 3/7 assay kit (catalog number G8092; Promega, Madison, WI) was used to detect caspase-3 activity induced by Zika virus infection in human cells. The reagent mixture was reconstituted as described in the protocol from the manufacturer. Polystyrene tissue culture treated and PDL coated white plates were obtained from Greiner Bio-One (Monroe, NC). Cells were seeded in 384- or 1536-well assay plates and cultured at 37 C with 5% CO2 for 16 to 20 hours. The typical cell seeding density in the 1536-well plate assay is 350 cells/well in 3 ul medium for hNPCs in tissue culture treated plates. Compounds were added to cells and incubated for one hour before addition of ZIKV solution to cells (2 FFU/cell). After incubation at 37 C with 5% CO2 for 6 hours, the reagent mixture of Caspase-Glo 3/7 assay kit was added to each well, followed by incubation at room temperature for 30 minutes. The luminescence intensity of the assay plates was measured using a ViewLux plate reader (PerkinElmer). Data were normalized by using the cell-containing wells without ZIKV as a negative control (0% induction of caspase 3/7 activity) and wells containing ZIKV infected cells (Caspase-3 activity induced) as a positive control (100% induction of caspase 3 activity). The percentage inhibitions of the increased Caspase-3 activity by small molecule inhibitors were then calculated.
Potency is the fitted concentration of half-maximal effect.

SMILES | Potency
Clc1ccc(C(Cn2ccnc2)OCc2ccc(Sc3ccccc3)cc2)c(Cl)c1 (stereo not given) | inactive
CCC(C)(Oc1ccc(C2(c3ccc(OC(C)(CC)C(=O)O)cc3)CCCCC2)cc1)C(=O)O (stereo not given) | inactive
Nc1nc(Cl)nc2c1ncn2[C@H]1C[C@H](O)[C@@H](CO)O1 | inactive
CC(=O)Nc1ccc(O)cc1 | inactive
N=C(N=C(N)N)N1CCOCC1 | inactive
CC(C)CC(=O)N[C@H](C(=O)N[C@H](C(=O)N[C@@H](CC(C)C)[C@@H](O)CC(=O)N[C@@H](C)C(=O)N[C@@H](CC(C)C)[C@@H](O)CC(=O)O)C(C)C)C(C)C (Isovaleryl-VV[Sta]A[Sta]-OH) | inactive
CC(C)[C@H](N)C(=O)OCCOCn1cnc2c(=O)[nH]c(N)nc21 | inactive
CCCOc1ccc2nc(NC(=O)OC)[nH]c2c1 | inactive
C[C@]12CCC(=O)C=C1CC[C@@H]1[C@H]2[C@@H](O)C[C@@]2(C)[C@H]1CC[C@]2(O)C(=O)CO | inactive
COc1cc(Nc2c(C#N)cnc3cc(OCCCN4CCN(C)CC4)c(OC)cc23)c(Cl)cc1Cl | inactive
Cc1cc(=O)c2c(O)c3c(O)cc(=O)c4c3c3c(cc(O)c1c23)C(C)(C)C=4O | inactive
O=C(c1ccccc1)c1ccc2n1CCC2C(=O)O (stereo not given) | 18.7 µM (active)
CC1(C)CCC(C)(C)c2cc(NC(=O)c3ccc(C(=O)O)cc3)ccc21 | inactive
Nc1ccn([C@@H]2O[C@H](CO)[C@@H](O)C2O)c(=O)n1 (stereo not given in full) | inactive
Nc1cccc2c1CN(C1CCC(=O)NC1=O)C2=O (stereo not given) | inactive
O=C1c2ccccc2-c2n[nH]c3cccc1c23 | inactive
CCCCC(CC)COC(=O)C(C#N)=C(c1ccccc1)c1ccccc1 (stereo not given) | inactive
O=C(O)CCNC(=O)c1ccc(N=Nc2ccc(O)c(C(=O)O)c2)cc1 | inactive
O=c1ccc2ccc(O)c(O)c2o1 | inactive
COCCCN1CCC(NC(=O)c2cc(Cl)c(N)c3c2OCC3)CC1 | inactive

SMILES | Potency
C[C@@H](N)C1CCC(C(=O)Nc2ccncc2)CC1 (stereo not given in full) | inactive
Cc1nc(-c2ccc(OCC(C)C)c(C#N)c2)sc1C(=O)O | 5.26 µM (active) and inactive
C[C@H](Cn1cnc2c(N)ncnc21)OCP(=O)(O)O | inactive
CC(C)c1ccc2oc3nc(N)c(C(=O)O)cc3c(=O)c2c1 | 1.66 µM (active) and inactive
CC(C)c1nc(CN(C)C(=O)N[C@H](C(=O)N[C@@H](Cc2ccccc2)C[C@H](O)[C@H](Cc2ccccc2)NC(=O)OCc2cncs2)C(C)C)cs1 | inactive
CCC1=C(C)CN(C(=O)NCCc2ccc(S(=O)(=O)NC(=O)NC3CCC(C)CC3)cc2)C1=O (stereo not given) | inactive
O=c1c(O)c(-c2cc(O)c(O)c(O)c2)oc2cc(O)cc(O)c12 | inactive
CC(C)(S)[C@@H](N)C(=O)O | inactive
COCCCOc1ccnc(CS(=O)c2nc3ccccc3[nH]2)c1C (stereo not given) | inactive
CN1C(C(=O)Nc2ccccn2)=C(O)c2sccc2S1(=O)=O | inactive
c1ccc2[nH]c(-c3cscn3)nc2c1 | 16.6 µM (active)
COc1cc(OC)c(C(=O)CCCN2CCCC2)c(OC)c1 | inactive
CC(C)Oc1ccc2c(=O)c(-c3ccccc3)coc2c1 | 10.5 µM (active)
Cc1cccc(C)c1OCC(=O)N[C@@H](Cc1ccccc1)[C@@H](O)C[C@H](Cc1ccccc1)NC(=O)[C@H](C(C)C)N1CCCNC1=O | inactive
CCOC(=O)C(C)Oc1cccc2c(=O)n(CC(=O)Nc3ccc4c(c3)OCCO4)ccc12 (stereo not given) | inactive
Cc1cc2c(s1)Nc1ccccc1N=C2N1CCN(C)CC1 | inactive
O=C(O)c1cccc(-c2noc(-c3ccccc3F)n2)c1 | inactive
Oc1ccc2ccccc2c1SSc1c(O)ccc2ccccc12 | 8.91 µM (active)
CCN(CC)CCOc1ccc(Cc2ccccc2)cc1 | inactive
O=C(NCC1CCCCN1)c1cc(OCC(F)(F)F)ccc1OCC(F)(F)F (stereo not given) | inactive
